This passage reports z-score and composite z-score results from PubChem BioAssay.

Active and inactive are the calls of the source. Unless noted, how the calls were made is not given here.

A short description of test [1]: resazurin metabolic signal in HepG2 cells – cell-based, resazurin fluorescence, 24 h, PK04 Diversity Set, profiling panel (AID 1172). The note with it: HepG2 viability, higher = more signal. Background: The colour change of resazurin is a common sign of viable cells or microbes.
Test [2] is described as follows: budding yeast growth changes without added modifier – OD600, strain BY4716, 24 h, basal condition, primary screen (AID 1173). The note with it: S. cerevisiae BY4716 growth, OD600, 24 h; higher = more signal, called active from +8 up or from −8 down.
The nature of test [3]: viability profiling in MM1S myeloma cells – cell-based, resazurin fluorescence, basal, 24 h, PK04 Diversity Set, profiling panel (AID 1174).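 Further: MM1S multiple myeloma cell line.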 The note with it: higher = more signal, called active from +8 up or from −8 down.
Test [4] addresses Dihydroorotate dehydrogenase (quinone), mitochondrial (Plasmodium falciparum (isolate 3D7)) (UniProt Q08210). The experiment in a line: inhibition of P. falciparum DHODH – biochemical, C-terminal His tag, absorbance 600 nm, primary screen (AID 1175).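 Further: recombinant parasite enzyme with a five histidine tag at its C terminus.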 The note with it: PfDHODH enzyme, DCIP absorbance 600 nm; higher = more signal, called active from +8 up or from −8 down.
Test [5] can be described thus: inhibition of PAO1 biofilm formation – strain PAO1, LB-PBS medium, absorbance 600 nm, primary screen (AID 1176). To be noted: P. aeruginosa PAO1 growth/biofilm, A600, 12 h; higher = more signal.
A short description of test [6]: growth modulation of vineyard yeast isolate – strain RM11-1a, OD600, basal, 24 h, primary screen (AID 1177).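 Further: cultures grown under basal conditions with no added stressor.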 To be noted: S. cerevisiae RM11-1a growth, OD600, 24 h; higher = more signal, called active from +8 up or from −8 down.
A short description of test [7]: growth of efflux-deficient E. coli DRC39 – strain DRC39, OD650, 24 h, E. coli filamentation inducers, primary screen (AID 1178).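 Further: growth measured as culture turbidity by optical density at 650 nm.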 The note with it: E. coli DRC39 acrAB, higher = more signal, called active from +8 up or from −8 down.
Test [8] can be described thus: growth of efflux-deficient E. coli DRC39 – strain DRC39, OD650, 48 h, E. coli filamentation inducers, primary screen (AID 1179).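 Further: screen aims at cell division blockers that make cells filament.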 The note with it: E. coli DRC39 delta-acrAB growth, higher = more signal, called active from +8 up or from −8 down.
Test [9] in a line: viability profiling in RPMI8226 myeloma cells – cell-based, resazurin fluorescence, basal, 24 h, PK04 Diversity Set, profiling panel (AID 1180).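 Further: RPMI8826 multiple myeloma cell line at 5000 cells per well.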 To be noted: higher = more signal.
In test [10] the target is E3 ubiquitin-protein ligase XIAP (Homo sapiens) (UniProt P98170). The experiment in a line: small molecules binding XIAP protein – biophysical, small-molecule microarray, fluorescence 635 nm, primary screen (AID 1181).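 Further: score merges 667 nm emission and signal to noise over triplicate slides.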 The note with it: higher = more signal.
In test [11] the test system is XIP peptide (Xip251-270) binding. The experiment in a line: XIP fragment 251-270 binding compounds – biochemical, small-molecule microarray, fluorescence 635/667 nm, 0.1 µg/mL protein, primary screen (AID 1182). To be noted: fluorescent protein binding, 635 nm, higher = more signal, called active from +8 up or from −8 down.
The next test relates to XIP peptide (Xip251-270). In words: compounds binding XIP fragment 251-270 – biochemical, small-molecule microarray, fluorescence 635/667 nm, 0.5 µg/mL protein, primary screen (AID 1183). The note with it: fluorescence 635 nm, higher = more signal.
Test [12] can be described thus: blood-stage malaria parasite viability loss – strain 3D7, DAPI fluorescence, 100 nL, primary screen (AID 1184).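 Further: parasites grown inside human red blood cells in medium with human serum.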 To be noted: P. falciparum 3D7 growth, 3 d, higher = more signal.
The target in test [13] is Homeobox protein Hox-A13 (Mus musculus) (UniProt Q62424). The experiment in a line: disruptors of Hoxa13 oligonucleotide interaction – biochemical, fluorescence polarization, labeled oligonucleotide, primary screen (AID 1185). The note with it: Hoxa13:DNA binding, 15 min, higher = more signal, called active from +8 up or from −8 down. On the technique in general: In fluorescence polarisation assays a small probe gives low polarisation when free and higher when bound to something large.

A short description of test [14]: blockers of DNA damage checkpoint Chk1 activation – imaging, HeLa, hydroxyurea, phospho-Chk1 antibody, percent positive cells, primary screen (AID 1186). The note with it: hydroxyurea-induced phospho-Chk1 immunofluorescence imaging, higher = more signal.
The nature of test [15]: blockers of DNA damage checkpoint Chk1 activation – imaging, HeLa, hydroxyurea, phospho-Chk1 nuclear intensity, primary screen (AID 1187). The note with it: hydroxyurea-induced phospho-Chk1 immunofluorescence imaging, higher = more signal.

Dihydroorotate dehydrogenase (quinone), mitochondrial (Plasmodium falciparum (isolate 3D7)), sequence (Q08210 whole entry, looked up): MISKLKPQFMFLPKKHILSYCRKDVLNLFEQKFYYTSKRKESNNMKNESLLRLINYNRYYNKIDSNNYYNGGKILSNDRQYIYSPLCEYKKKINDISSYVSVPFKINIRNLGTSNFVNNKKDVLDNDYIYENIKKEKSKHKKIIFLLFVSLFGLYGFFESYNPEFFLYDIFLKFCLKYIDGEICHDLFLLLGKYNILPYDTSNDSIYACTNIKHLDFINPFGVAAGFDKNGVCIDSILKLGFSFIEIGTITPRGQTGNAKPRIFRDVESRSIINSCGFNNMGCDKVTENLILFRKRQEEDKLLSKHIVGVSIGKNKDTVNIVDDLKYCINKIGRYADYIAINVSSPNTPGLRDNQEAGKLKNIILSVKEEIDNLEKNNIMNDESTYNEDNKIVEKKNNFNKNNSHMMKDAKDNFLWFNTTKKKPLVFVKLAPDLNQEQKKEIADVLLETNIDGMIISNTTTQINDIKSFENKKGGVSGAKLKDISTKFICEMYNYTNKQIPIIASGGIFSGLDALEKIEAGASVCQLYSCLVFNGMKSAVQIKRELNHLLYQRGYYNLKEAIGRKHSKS
E3 ubiquitin-protein ligase XIAP (Homo sapiens), sequence (P98170 whole entry, looked up, the tested form may be a part): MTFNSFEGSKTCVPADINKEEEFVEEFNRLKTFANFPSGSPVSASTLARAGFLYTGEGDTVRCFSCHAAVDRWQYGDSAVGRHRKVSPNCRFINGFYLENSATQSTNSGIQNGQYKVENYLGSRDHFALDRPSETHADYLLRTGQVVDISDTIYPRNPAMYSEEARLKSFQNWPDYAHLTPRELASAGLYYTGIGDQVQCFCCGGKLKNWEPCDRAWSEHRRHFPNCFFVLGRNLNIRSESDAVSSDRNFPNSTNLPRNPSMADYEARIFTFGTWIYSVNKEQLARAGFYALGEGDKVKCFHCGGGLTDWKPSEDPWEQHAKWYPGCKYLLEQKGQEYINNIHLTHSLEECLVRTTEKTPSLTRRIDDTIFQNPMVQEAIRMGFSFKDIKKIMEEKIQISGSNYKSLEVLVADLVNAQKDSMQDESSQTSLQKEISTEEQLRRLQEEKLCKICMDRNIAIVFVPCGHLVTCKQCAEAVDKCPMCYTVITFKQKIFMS
Homeobox protein Hox-A13 (Mus musculus), sequence (Q62424 whole entry, looked up): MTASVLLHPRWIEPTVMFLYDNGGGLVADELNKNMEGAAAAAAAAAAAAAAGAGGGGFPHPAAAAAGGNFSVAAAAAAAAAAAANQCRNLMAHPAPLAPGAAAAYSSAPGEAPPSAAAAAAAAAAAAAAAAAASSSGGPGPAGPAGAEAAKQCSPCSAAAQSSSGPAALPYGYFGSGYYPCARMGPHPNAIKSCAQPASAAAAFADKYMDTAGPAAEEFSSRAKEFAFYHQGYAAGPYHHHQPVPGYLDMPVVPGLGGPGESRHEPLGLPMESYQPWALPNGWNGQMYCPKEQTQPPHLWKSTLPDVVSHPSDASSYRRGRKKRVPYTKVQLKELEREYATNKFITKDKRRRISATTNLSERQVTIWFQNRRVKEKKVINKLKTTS

`Cc1ccc(S[C@]2(C(=O)NCC(F)(F)F)CC(=O)N(Cc3cc(C(F)(F)F)cc(C(F)(F)F)c3)[C@@H]2c2ccc(CO)cc2)cc1`: the z-score in test [1] was -0.686; in test [2], 0.438 (inactive); in test [3] it was -0.266 (inactive); in test [5], 0.214 (inactive); in test [6], -0.145 (inactive); in test [7], -0.362 (inactive). Also, the z-score is -0.615 (inactive) in [8]; -0.445 in test [9]; 1.2 in test [12]; -1.71 (inactive) in test [13]; 0.0254 (inactive) in [14]; 0.474 (inactive) in [15]. Besides, the composite z-score was -13.9 (active) in [4], -0.241 in test [10], -0.491 (inactive) in test [11] and 0.584 in the test with XIP peptide (Xip251-270).

Take `COc1ccc(C#Cc2ccc3c(c2)[C@]2(C(=O)N3)[C@H](C(=O)O)[C@H]3C(=O)O[C@H](c4ccccc4)[C@H](c4ccccc4)N3[C@@H]2c2ccc(O)cc2)cc1`: the z-score in test [1] is -0.704; in test [2], -1.07 (inactive); in test [3], 0.239 (inactive); in [5], 0.381 (inactive); in [6], 0.128 (inactive); in test [7], -0.0897 (inactive). The z-score is -0.94 (inactive) in test [8]; -0.152 in test [9]; -1.47 in test [12]; -6.25 (inactive) in [13]; -0.366 (inactive) in [14]; -0.651 (inactive) in test [15]. Besides, the composite z-score was -4.06 (inactive) in test [4], -0.209 in [10], 1.14 (inactive) in test [11] and -0.516 in the test on XIP peptide (Xip251-270).

For `C=C(COC)/C(=C/C[C@H](OC(=O)c1ccncc1)c1ccccc1OCCO)c1cc(C(=O)OC)ccc1OC`, the z-score in [1] is -0.418; in test [2], -0.0515 (inactive); in test [3] it was -2.16 (inactive); in test [5], 0.367 (inactive); in test [6], -0.567 (inactive); in test [7] it was -1.31 (inactive). Further, the z-score is -1.21 (inactive) in test [8]; -1.58 in test [9]; -2.95 in test [12]; -4.91 (inactive) in [13]; 0.127 (inactive) in [14]; 0.0857 (inactive) in test [15]. In addition, the composite z-score is -2.32 (inactive) in test [4], -0.157 in test [10], 0.0249 (inactive) in test [11] and 0.12 in the test with XIP peptide (Xip251-270).

Regarding `CN(C)C(=O)[C@@]1(Cc2ccccc2CN=[N+]=[N-])N=C(c2ccc(OCCCO)cc2)O[C@H]1c1ccccc1N=[N+]=[N-]`, the z-score is -0.699 in test [1]; 0.37 (inactive) in test [2]; -2.96 (inactive) in test [3]; 0.522 (inactive) in [5]; 1.22 (inactive) in [6]; 0.776 (inactive) in test [7]. The z-score was -0.893 (inactive) in test [8]; -3.85 in test [9]; -2.02 in test [12]; -0.638 (inactive) in test [13]; -0.0351 (inactive) in test [14]; -0.336 (inactive) in [15]. The composite z-score in test [4] is 1.3 (inactive); in test [10], 0.202; in test [11], 0.458 (inactive); in the test on XIP peptide (Xip251-270) it was 0.822.

With `COCCCNC(=O)[C@@]1(CCC(=O)OC(C)(C)C)N=C(c2ccc(OCCCO)cc2)O[C@H]1c1ccccc1N=[N+]=[N-]`, the z-score was 1.6 in test [1]; -0.497 (inactive) in test [2]; -0.0477 (inactive) in [3]; -0.165 (inactive) in [5]; 0.252 (inactive) in [6]; 1.42 (inactive) in [7]. For the same molecule, the z-score is 0.268 (inactive) in [8]; 0.72 in test [9]; -2.39 in test [12]; -4.09 (inactive) in test [13]; 0.739 (inactive) in test [14]; 1.43 (inactive) in test [15]. In addition, the composite z-score in test [4] is -0.291 (inactive); in test [10], -0.0773; in test [11], 3.51 (inactive); in the test with XIP peptide (Xip251-270), 0.476.

`NC(=O)[C@@]1(Cc2ccccc2)COC(c2ccc(OCCCO)cc2)=N1`: the z-score was -0.101 in test [1]; 0.539 (inactive) in test [2]; 0.153 (inactive) in test [3]; -0.0304 (inactive) in test [5]; 1.58 (inactive) in [6]; 2.1 (inactive) in [7]. In addition, the z-score in [8] was 0.595 (inactive); in [9], -0.0366; in test [12], 0.0597; in [13], -2.25 (inactive); in test [14] it was 0.279 (inactive); in test [15], 0.382 (inactive). Besides, the composite z-score in test [4] was 1.86 (inactive); in [10], -0.0559; in [11] it was 0.198 (inactive); with XIP peptide (Xip251-270), -0.959.

With `O=C(c1ccccc1)N1C(=O)[C@]2(Cc3ccccc31)N=C(c1ccc(OCCCO)cc1)O[C@@H]2c1ccccc1`, the z-score in test [1] is -2.28; in [2], 0.964 (inactive); in test [3] it was -5.95 (inactive); in test [5], 1.82 (inactive); in test [6] it was 2.14 (inactive); in test [7], -0.18 (inactive). In addition, the z-score in [8] was -1.01 (inactive); in test [9], -5.46; in [12], -1.87; in test [13], -5.04 (inactive); in test [14], 0.546 (inactive); in test [15] it was 0.796 (inactive). Also, the composite z-score is 0.934 (inactive) in [4], 0.233 in test [10], 0.409 (inactive) in test [11] and 0.387 in the test on XIP peptide (Xip251-270).

On to `COc1ccc([Si](C)(C)[C@H]2[C@H](CC(=O)N3Cc4ccccc4C[C@H]3CO)O[C@@]3(C(=O)N(Cc4ccc(N5CCOC5=O)cc4)c4ccccc43)[C@@H]2C)cc1`, for which the z-score in [1] was -0.418; in [2] it was -0.895 (inactive); in [3], -3.41 (inactive); in test [5] it was 0.732 (inactive); in [6], 0.543 (inactive); in test [7], 0.166 (inactive). Moreover, the z-score in test [8] was -0.207 (inactive); in test [9], -2.27; in test [12], -0.847; in test [13], -3.92 (inactive); in test [14], -0.719 (inactive); in test [15] it was -0.869 (inactive). In addition, the composite z-score in test [4] is -1.03 (inactive); in test [10], -0.105; in [11], 1.61 (inactive); with XIP peptide (Xip251-270) it was 0.742.

Regarding `COCCOC(=O)N1C(=O)[C@@]2(c3cc(C#CCCO)ccc31)[C@H](c1ccc(OCCO)cc1)N1[C@H](c3ccccc3)[C@H](c3ccccc3)OC(=O)[C@H]1[C@@H]2C(=O)Nc1nc2ccccc2s1`, the z-score is 0.32 in test [1]; 1.9 (inactive) in test [2]; -0.344 (inactive) in test [3]; 1.56 (inactive) in test [5]; 2.38 (inactive) in test [6]; -0.0627 (inactive) in [7]. Further, the z-score in test [8] is 0.0759 (inactive); in [9], -0.687; in test [12] it was 0.335; in test [13], 0.838 (inactive); in test [14], -0.0639 (inactive); in test [15], -0.355 (inactive). The composite z-score in test [4] is -0.719 (inactive); in [10] it was -0.124; in test [11] it was 0.514 (inactive); with XIP peptide (Xip251-270) it was 0.509.
